# From the supplement of paper PMC8728848
# The full list was thinned out, with the strongest signals kept by preference.
# B1: Surfactant Protein D (Human); Neck + Carbohydrate Recognition Domain (NCRD) (Homo sapiens) (protein)
# chain: MLLFLLSALVLLTQPLGYLEAEMKTYSHRTMPSACTLVMCSSVESGLPGRDRDGREGPRGEKGDPGLPGAAGQAGMPGQAGPVGPKGDNGSVGEPGPKGDTGPSGPPGPPGVPGPAGREGALGKQGNIGPQGKPGPKGEAGPKGEVGAPGMQGSAGARGLAGPKGERGVPGERGVPGNTGAAGSAGAMGPQGSPGARGPPGLKGDKGIPGDKGAKGESGLPDVASLRQQVEALQGQVQHLQAAFSQYKKVELFPNGQSVGEKIFKTAQFVKPFTEAQLLCTQAGGQLASPRSAAENAALQQLVVAKNEAAFLSMTDSKTEGKFTYPTGESLVYSNWAPGEPNDDGGSEDCVEIFTNGKWNDRACGEARLVVCEF
# Tests used:
# Assay in all cases: glycan array binding signal (z-score within array); higher = stronger binding
# Conditions in all cases: glycan notation: IUPAC condensed, linker removed; mutation: K348A
# [1] = target: Fuc(a1-2)Gal(b1-4)GlcNAc
# How it was run: (§1)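 Columns mapping to the same glycan were averaged after glycan names were converted to IUPAC-condensed notation. The data come from 3228 arrays in the Consortium for Functional Glycomics database, limited to those with an available protein sequence. Binding is reported as a within-array Z-score averaged across arrays of one protein sequence and across linkers.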
# [2] = target: Fuc(a1-2)Gal(b1-4)[Fuc(a1-3)]GlcNAc(b1-3)Gal(b1-4)[Fuc(a1-3)]GlcNAc(b1-3)Gal(b1-4)[Fuc(a1-3)]GlcNAc
# How it was run: as §1
# [3] = target: Fuc(a1-2)[Gal(a1-3)]Gal(b1-4)[Fuc(a1-3)]GlcNAc
# How it was run: as §1
# [4] = target: Fuc(a1-2)[GalNAc(a1-4)]Gal(b1-4)GlcNAc
# How it was run: as §1
# [5] = target: Fuc(a1-3)GlcNAc
# How it was run: as §1
# [6] = target: Fuc(a1-3)[Gal(b1-4)]GlcNAc(b1-2)Man(a1-3)[Fuc(a1-3)[Gal(b1-4)]GlcNAc(b1-2)Man(a1-6)]Man(b1-4)GlcNAc(b1-4)GlcNAc
# How it was run: as §1
# [7] = target: Fuc(a1-3)[Gal(b1-4)]GlcNAc(b1-4)Gal(b1-4)[Fuc(a1-3)]GlcNAc
# How it was run: as §1
# [8] = target: Fuc(a1-3)[Gal(b1-4)]GlcNAc6S
# How it was run: as §1
# [9] = target: Gal(b1-3)[Neu5Ac(b2-6)]GalNAc
# How it was run: as §1
# [10] = target: Gal(b1-4)GalNAc(a1-3)[Fuc(a1-2)]Gal(b1-4)GlcNAc
# How it was run: as §1
# [11] = target: Gal(b1-4)GlcNAc(b1-3)[Gal(b1-4)GlcNAc(b1-6)]Gal(b1-4)GlcNAc
# How it was run: as §1
# [12] = target: Gal(b1-4)GlcNAc(b1-6)GalNAc
# How it was run: as §1
# [13] = target: GalNAc(b1-4)GlcNAc
# How it was run: as §1
# [14] = target: Glc(a1-4)Glc
# How it was run: as §1
# [15] = target: Glc(b1-4)Glc
# How it was run: as §1
# [16] = target: GlcNAc(b1-3)[GlcNAc(b1-6)]Gal(b1-4)GlcNAc
# How it was run: as §1
# [17] = target: Man(a1-2)Man(a1-2)Man(a1-6)[Man(a1-3)]Man
# How it was run: as §1
# [18] = target: Man(a1-2)Man(a1-3)[Man(a1-2)Man(a1-6)]Man
# How it was run: as §1
# [19] = target: Man(a1-2)Man(a1-3)[Man(a1-2)Man(a1-6)]Man(a1-6)[Man(a1-2)Man(a1-2)Man(a1-3)]Man
# How it was run: as §1
# [20] = target: Man(a1-3)[Man(a1-6)]Man(a1-6)[Man(a1-2)Man(a1-3)]Man(b1-4)GlcNAc(b1-4)GlcNAc
# How it was run: as §1
# [21] = target: Man(a1-3)[Man(a1-6)]Man(a1-6)[Man(a1-3)]Man
# How it was run: as §1
# [22] = target: Neu5Ac(a2-3)Gal(b1-3)GalNAc(b1-4)[Neu5Ac(a2-3)]Gal(b1-4)Glc
# How it was run: as §1
# [23] = target: Neu5Ac(a2-3)Gal(b1-3)[Fuc(a1-4)]GlcNAc(b1-3)Gal(b1-4)[Fuc(a1-3)]GlcNAc
# How it was run: as §1
# [24] = target: Neu5Ac(a2-3)Gal(b1-4)[Fuc(a1-3)]GlcNAc(b1-3)Gal
# How it was run: as §1
# [25] = target: Neu5Ac(a2-3)Gal(b1-4)[Fuc(a1-3)]GlcNAc(b1-6)[Gal(b1-3)]GalNAc
# How it was run: as §1
# [26] = target: Neu5Ac(a2-6)Gal(b1-4)Glc
# How it was run: as §1
# [27] = target: Neu5Gc(a2-3)Gal(b1-3)[Fuc(a1-4)]GlcNAc
# How it was run: as §1
binder,measurement,setting,value
B1,glycan array binding signal (z-score),[1],-0.173
same,glycan array binding signal (z-score),[2],-0.151
same,glycan array binding signal (z-score),[3],-0.148
same,glycan array binding signal (z-score),[4],-0.151
same,glycan array binding signal (z-score),[5],-0.116
same,glycan array binding signal (z-score),[6],-0.176
same,glycan array binding signal (z-score),[7],-0.134
same,glycan array binding signal (z-score),[8],-0.17
same,glycan array binding signal (z-score),[9],-0.09
same,glycan array binding signal (z-score),[10],-0.175
same,glycan array binding signal (z-score),[11],-0.175
same,glycan array binding signal (z-score),[12],-0.173
same,glycan array binding signal (z-score),[13],-0.165
same,glycan array binding signal (z-score),[14],-0.171
same,glycan array binding signal (z-score),[15],-0.16
same,glycan array binding signal (z-score),[16],-0.177
same,glycan array binding signal (z-score),[17],8.57
same,glycan array binding signal (z-score),[18],7.38
same,glycan array binding signal (z-score),[19],8.69
same,glycan array binding signal (z-score),[20],6.04
same,glycan array binding signal (z-score),[21],6.52
same,glycan array binding signal (z-score),[22],-0.156
same,glycan array binding signal (z-score),[23],0.451
same,glycan array binding signal (z-score),[24],-0.173
same,glycan array binding signal (z-score),[25],-0.015
same,glycan array binding signal (z-score),[26],-0.17
same,glycan array binding signal (z-score),[27],-0.149
